rTrxR1 inhibitor – rat TrxR1 inhibition | O89049 | recombinant rTrxR1, NADPH fluorescence consumption, selenite substrate | Potency, µM (series often up to 114 µM), for the others: top-dose activity change, negative = inhibition, usual class: inhibitors | hit rate 1% among 390,000 | AID 588453; also: % is scaled to controls: 0 for no effect and ±100 for the full control effect; nearly all actives have a fitted effect of over 65% in size
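Rat TrxR1 (90 nM in the dispensed reagent) was pre-reduced with 400 uM NADPH for 5 min at room temperature, then incubated with compound for 15 min. After 400 uM selenite was added, NADPH fluorescence (Ex 340/Em 450 nm) was followed for 8 min.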
KAT2A inh – GCN5L2 (KAT2A) acetyltransferase inhibition; hit rate 0.21% among 390,000; Q92830; Potency, µM (titrated, usually from 58.9 µM), without a hit: at the highest dose activity change, negative = inhibition, actives largely listed as inhibitors; GCN5L2 HAT assay, ThioGlo1 CoA-SH fluorescence; also: % is scaled to controls: 0 for no effect and ±100 for the full control effect
Target sequence (Q92830 whole entry, looked up): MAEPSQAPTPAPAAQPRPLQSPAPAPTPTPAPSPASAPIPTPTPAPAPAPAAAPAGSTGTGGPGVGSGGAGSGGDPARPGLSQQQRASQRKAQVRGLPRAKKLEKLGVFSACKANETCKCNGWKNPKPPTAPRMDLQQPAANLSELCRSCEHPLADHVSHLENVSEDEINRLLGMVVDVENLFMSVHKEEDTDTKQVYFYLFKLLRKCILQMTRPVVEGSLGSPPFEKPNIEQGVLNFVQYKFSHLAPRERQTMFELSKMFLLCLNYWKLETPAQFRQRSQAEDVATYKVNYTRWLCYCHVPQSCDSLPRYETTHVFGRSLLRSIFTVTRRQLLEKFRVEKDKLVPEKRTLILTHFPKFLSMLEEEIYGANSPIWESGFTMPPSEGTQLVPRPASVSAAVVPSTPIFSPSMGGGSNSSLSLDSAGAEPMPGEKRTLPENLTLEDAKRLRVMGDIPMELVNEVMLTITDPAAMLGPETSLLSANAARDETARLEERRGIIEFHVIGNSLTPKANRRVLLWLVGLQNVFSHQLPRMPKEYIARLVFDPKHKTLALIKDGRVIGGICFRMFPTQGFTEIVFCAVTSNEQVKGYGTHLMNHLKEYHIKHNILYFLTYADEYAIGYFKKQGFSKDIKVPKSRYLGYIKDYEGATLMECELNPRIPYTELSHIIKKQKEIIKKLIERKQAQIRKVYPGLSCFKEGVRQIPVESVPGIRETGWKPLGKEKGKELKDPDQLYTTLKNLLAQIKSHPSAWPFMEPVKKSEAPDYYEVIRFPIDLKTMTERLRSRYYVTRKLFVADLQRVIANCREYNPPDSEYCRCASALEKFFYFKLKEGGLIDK
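GCN5L2 (20nM final) in 50mM HEPES, 0.1mM EDTA pH 7.5, 0.01% Tween-20 was preincubated 15 min at room temperature with compound, then given ThioGlo1 (50uM), H3(1-25) peptide (75uM) and acetyl-CoA (70uM); CoA-thiol fluorescence (Ex340/Em540) was read at 0 and 20 min.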
TrxR1 substrate – is turned over as a substrate by rat TrxR1 | hit rate 0.01% among 390,000 | purified TrxR1 substrate turnover, NADPH consumption readout | O89049 | Potency, µM (top dose mostly 114 µM), inactives show at the top dose activity change, negative = substrate turnover; also: % is scaled to controls: 0 for no effect and ±100 for the full control effect; nearly all actives have a fitted effect of over 50% in size
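Rat TrxR1, dispensed at 90 nM, was prereduced with 400 uM NADPH (final) for 5 min at ~22 deg C, then incubated with compound 15 min before 400 uM selenite. A first-read NADPH fluorescence drop versus no-compound background flagged substrates.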
VDR inh – inhibitors of human vitamin D receptor; AID 504847; Potency, µM, for the others: max response, negative = inhibition, actives largely listed as inhibitors; VDR-SRC2-3 peptide fluorescence polarization, 2 h; P11473; hit rate 0.93% among 400,000; also: % is scaled to controls: 0 for no effect and ±100 for the full control effect
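Inhibition of the VDR/SRC2-3 peptide interaction is quantified by fluorescence polarization. Compounds (23 nl, pintool) incubate with the reagents for 2 hours at ambient room temperature.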
Sfp inh – blocks B. subtilis Sfp PPTase activity. Q9F4F7. Potency, µM, for inactives: largest response in the series, negative = inhibition, actives largely listed as inhibitors. hit rate 3.5% among 310,000. Biochemical Sfp PPTase activity, qHTS;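 also: the enzyme is Sfp with the accession as filed and its product quenches rhodamine fluorescence; 0% = enzyme reaction without inhibitor and -100% = no enzyme wells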
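Fluorescence-quenching assay: 15 nM Sfp-PPTase preincubated 15 min at room temperature with compound, then 5 uM rhodamine-CoA and 12.5 uM BHQ-2-labelled YbbR peptide added. Fluorescence (ex 525/em 598 nm) read at start and after 30 min; difference gives rate.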
GLS inhibitor – glutaminase GLS (human) inhibition. Potency, µM (highest dose often 45.5 µM), without a hit: at the top dose activity change, negative = inhibition, most hits filed as inhibitors. GLS enzymatic activity, qHTS titration. hit rate 0.21% among 410,000; also: % is scaled to controls: 0 for no effect and ±100 for the full control effect
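Glutamate formation by hKGA was monitored fluorometrically using coupled glutamate oxidase, HRP and Amplex Red. Substrate was added as 1 mM L-glutamine solution; incubation was 30 min at RT after an initial read.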
VDR confirm – confirmation of human vitamin D receptor inhibitors; shares compounds with VDR inh; VDR-coactivator inhibition assay, qHTS confirmation; Potency, µM, hits mostly inhibitors; hit rate 89% among 840
VDR FP – blocks human VDR-coactivator binding in fluorescein assay | shares compounds with VDR inh | Potency, µM (highest dose often 57.1 µM), without a hit: top-dose activity change, negative = inhibition, actives largely listed as inhibitors | VDR-coactivator binding, fluorescein fluorescence polarization | hit rate 48% among 840
VDR bla reporter – VDR (human) inhibition, cell-based beta-lactamase validation. shares compounds with VDR inh. VDR beta-lactamase reporter cells, FRET ratio; cells co-treated with VDR agonist LG190178. Potency, µM (top dose mostly 46.1 µM), inactives show at the highest dose activity change, negative = inhibition, hits mostly inhibitors. hit rate 23% among 840. AID 602202; also: % is scaled to controls: 0 for no effect and ±100 for the full control effect
VDR viability – cell toxicity, VDR inhibitor hit counter-screen; AID 602204; shares compounds with VDR inh; cytotoxicity counter-screen, cell viability, qHTS; Potency, µM (highest dose often 48.3 µM), for inactives: at the highest dose activity change, negative = cytotoxicity, usual class: cytotoxic; hit rate 18% among 840;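 also: plate controls were DMSO for no effect and high-concentration cycloheximide for full effect; nearly all actives have a fitted effect of over 75% in size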
Active calls of the source: *; ? = inconclusive; / = not tested or not shown; [ ] = dose if it differs, or a comment. The list is not random: actives were taken first. Their share in the collection is about 3.8%. Calls follow the shape of the dose curve; as a rule, active = well fitted curve in the direction sought with a large enough effect; inconclusive = small, poorly fitted or top-dose-only effect, or another doubt; inactive = no such curve, though single readings can be large; an effect the other way counts as inactive or inconclusive. Potency is read from the fitted curve at half-maximal effect.

SMILES | rTrxR1 inhibitor | KAT2A inh | TrxR1 substrate | VDR inh | Sfp inh | GLS inhibitor | VDR confirm | VDR FP | VDR bla reporter | VDR viability
CS(=O)(=O)c1ccc(S(=O)CC(=O)OCc2ccccc2)c([N+](=O)[O-])c1 (stereo not drawn) | 2.8µM* | -3% | 6%[57.1 µM] | 18µM* | -27% | 2% | 9.5* | 13µM* | ? | 21µM*
CC1=CC(=O)C(C(C)C)=CC1=NC(=O)c1ccc(C)cc1 | ? | 3% | -15% | 25µM* | 10µM* | -4% | 3.8* | ? | ? | ?
O=C(O)C1CCN(C(=O)c2ccc(S(=O)(=O)N3CCCCCC3)cc2)CC1 | / | / | / | / | / | 0% | / | / | / | /
Cc1cc(C)c(S(=O)(=O)/N=C2/C=C(SCC(=O)O)C(=O)c3ccccc32)cc1C | ? | -29% | -6% | 7.9µM* | 22µM* | -17% | 4.2* | ? | -1% | ?
OCc1cn(-c2ccccc2)nn1 | 0%[57.1 µM] | 2% | -1%[57.1 µM] | 0% | 3% | 0% | / | / | / | /
Cc1ccc(NC(=O)c2nc(S(=O)(=O)Cc3ccccc3F)ncc2Cl)cc1 | 2.8µM* | / | 9% | / | / | / | 1.6* | 1.4µM* | 16µM* | ?
Nc1ccc2c(c1)C(=O)C(=O)c1ccccc1-2 | 6.3µM* | -19%[0.501 µM] | 4µM* | 20µM* | 13% | -5% | 6.7* | ? | 4.1µM* | 2.9µM*
Cc1cc2nc3ccc(N(C)C)cc3nc2cc1N | 6% | / | -2% | 79µM* | / | 8% | 19* | 92% | 18% | ?
COc1ccc2c(c1)nc(SCC(C)O)n2C (stereo not drawn) | -4% | -1% | -5% | -10% | 3% | -12% | / | / | / | /
COc1ccc(C)cc1N1C(=N)/C(=C2/Nc3ccccc3S2)C(c2ccccc2)C1=O (stereo not drawn) | 12% | -6% | -3% | ? | -7% | 1% | 10* | 8.9µM* | -20% | -6%
CCN(CC)CCNC(=O)c1cc(-c2cccnc2)nc2ccc(S(=O)(=O)N3CCC(C)CC3)cc12 | 1% | -6% | -4% | 4% | 8% | 3% | / | / | / | /
N#Cc1c(NC(=O)Cn2nc(C(F)(F)F)c3c2CCCC3)sc2c1CCC2 | -26% | -5% | -9% | 79µM* | ? | -9% | 6.7* | ? | 4% | 0%
COc1ccc(/C=C/C(=O)c2ccccn2)cc1 | ? | -14% | -8% | 40µM* | 28µM* | -10% | 34* | ? | 34% | -14%
COc1ccc(Cc2n[nH]c(=S)n2C)cc1Br | -25% | 3% | -11% | -10% | ? | 8% | / | / | / | /
COC(=O)[C@H](C)NC(=O)c1cc2c(cn1)[nH]c1ccccc12 | -3% | -26% | 23% | 22µM* | 8.9µM* | ? | 3.4* | ? | 17% | -11%
COC(=O)c1cccc(NC(=O)Cc2coc3cc(OC)ccc23)c1 | 2% | -1% | 1% | 0% | 12% | -3% | / | / | / | /
Nc1nn(S(=O)(=O)c2cccc3nsnc23)cc1-c1ccc(Br)cc1 | 9%[57.1 µM] | -6% | -8% | 11% | 15% | -4% | / | / | / | /
Cc1ccc(SCCC(=O)N/N=C/c2ccncc2)cc1 | 20% | -4% | 8% | -5% | -30% | 1% | / | / | / | /
CC(=O)c1ccccc1OCCOCCOCCOc1ccccc1C(C)=O | 8%[57.1 µM] | -4% | 6%[57.1 µM] | 0% | 30% | 2% | / | / | / | /
O=C1/C(=C/c2ccncc2)CCC/C1=C\c1ccncc1 | ? | -10% | -6% | 7.1µM* | ? | 8% | 5.3* | 3.5µM* | 3.3µM* | 21µM*
CCCOc1ccc(Cl)cc1/C=C1/C(=O)ON=C1C | ? | -9% | 10% | 25µM* | ? | 5% | 11* | 3.5µM* | 13% | ?
CCOC(=O)c1ccc(N=Cc2nc(-c3ccccc3)oc2OC(C)=O)cc1 | 2µM* | -6% | -2% | 18µM* | -8% | 71% | 4.2* | ? | 2% | -9%
O=C(C[C@H]1C/C=C\CC[C@H](Cc2ccc(F)cc2)C(=O)OCCNC1=O)NCCO | 9%[57.1 µM] | 2% | -3% | -8% | / | 0% | / | / | / | /
COc1cc(/C=C2\C(=O)N(CCC#N)N=C2C)c(Br)cc1OC(C)C | ? | -6% | -1% | ? | 8% | -17% | 8.4* | ? | 19% | 18%
CCCC(=O)Nc1ccc(NC(=O)c2ccccn2)cn1 | 0% | -3% | 0% | 21% | -19% | 11% | / | / | / | /
SMILES | rTrxR1 inhibitor | KAT2A inh | TrxR1 substrate | VDR inh | Sfp inh | GLS inhibitor | VDR confirm | VDR FP | VDR bla reporter | VDR viability
CCOC1=C2CN(S(=O)(=O)c3ccc(C)cc3)[C@H](c3cccc4ccccc34)C[C@H]2C(C#N)(C#N)C(C#N)(C#N)C1 | / | / | / | / | / | -11% | / | / | / | /
CCCNC(=O)c1nnsc1S(=O)c1ccc(Cl)cc1 (stereo not drawn) | 0.56µM* | -13% | 6%[57.1 µM] | ? | 20µM* | 0% | 0.89* | 1µM* | 13µM* | 21µM*
CCOC(=O)/C(=C\c1cccc(O)c1)c1nc2sc(C)c(C)c2c(=O)[nH]1 | ? | -7% | 11%[11.4 µM] | 45µM* | 7.1µM* | 7% | 3.4* | ? | 21µM* | ?
Cc1ccc(CN2C(=O)C(=O)c3cc(Br)cc(C)c32)cc1 | 9% | -18% | -11% | 18µM* | / | 3% | 7.1* | 10µM* | -10% | -2%
NC(=O)Cn1c(O)c(N=NC(=O)CNC(=O)/C=C/c2ccccc2)c2ccccc21 | 9% | -8% | -5% | -8% | -3% | -4% | / | / | / | /
COC(=O)c1c(NC(=O)Cc2coc3ccc(C)cc23)sc2c1CCC2 | 4% | -1% | 7% | -5% | / | 4% | / | / | / | /

Screens from PubChem.
